Reference: PubChem BioAssay (EPA / NIEHS)
Records with an inconclusive call do not appear. The source made the active and inactive calls. Rule for the calls, unless noted: active = hit-call score of the fitted dose curve at least 0.9, where 1 is the maximum; inactive = score below 0.9.

Tests used:
[1] = biological target: Nuclear respiratory factor 1 (Homo sapiens) (UniProt Q16656); experiment: ATG_NRF1_CIS: Attagene CIS-FACTORIAL HepG2 Assay for human Nuclear Respiratory Factor 1 (NRF1) Orphan Gene (AID 2282987); conditions: HepG2 NRF1 cis-element reporter, Attagene multiplex; actives raise or lower the signal
Method in brief: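 Human hepatoma HepG2 cells carrying transfected promoter-regulated reporter units were incubated with test chemicals for 24 h. Reporter transcripts were measured by RT-PCR plus capillary electrophoresis, and endpoints derived by bidirectional fitting with DMSO as baseline.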

[2] = ATG_NFI_CIS: Attagene CIS-FACTORIAL HepG2 Assay for human Nuclear Factor I (NFI) (AID 2282989); conditions: HepG2 cis-regulatory reporter, NFI response element transcription; actives raise or lower the signal
Method in brief: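 Cells: human liver HepG2, transiently transfected with promoter-regulated reporter transcription units. Exposure 24 h. Detection: fluorescent RT-PCR products separated by capillary electrophoresis, normalised to DMSO negative control.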

[3] = biological target: Myc proto-oncogene protein (Homo sapiens) (UniProt P01106); experiment: ATG_Myc_CIS: Attagene CIS-FACTORIAL HepG2 Assay for human Myelocytomatosis (Myc) Proto-Oncogene Transcription Factor (AID 2282990); conditions: HepG2, Attagene cis-reporter transcription factor activity; actives raise or lower the signal
Method in brief: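 After 24 h chemical treatment of HepG2 cells carrying multiplexed cis-regulated reporter constructs, reporter transcripts quantified by RT-PCR and capillary electrophoresis of fluorescent fragments. Gain or loss fitted against DMSO baseline.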

[4] = ATG_NF_kB_CIS: Attagene CIS-FACTORIAL HepG2 Assay for human Nuclear Factor Kappa B (NF-kB) (AID 2282991); conditions: HepG2 Attagene cis-factorial NF-kB reporter mRNA; actives raise or lower the signal
Method in brief: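 Multiplexed cis-reporter assay in transiently transfected HepG2. 24 h treatment; RNA isolated, RT-PCR, labelled fragments resolved by CE. DMSO baseline.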

[5] = ATG_NRF2_ARE_CIS: Attagene CIS-FACTORIAL HepG2 Assay for human Nuclear Factor Erythroid 2 Related Factor 2 (NFR2) response to Antioxidant Response Elements (ARE) (AID 2282992); conditions: HepG2 Attagene ARE/NRF2 reporter, transcription factor activity; actives raise or lower the signal;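 for AC50: reporter mRNA level measured by RT-PCR and capillary electrophoresis fluorescence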
Method in brief: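 Readout: reporter mRNA quantified by RT-PCR plus FAM-labelled primer extension, HpaI digestion and capillary electrophoresis, 24 h after dosing transfected HepG2 cells. Gain or loss of signal is fitted bidirectionally against DMSO baseline.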

[6] = ATG_Oct_MLP_CIS: Attagene CIS-FACTORIAL HepG2 Assay for human Octamer-Binding Transcription Factor (Oct) (AID 2282993); conditions: HepG2 Attagene cis-factorial Oct reporter, mRNA; actives raise or lower the signal
Method in brief: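 HepG2, transient MRTU transfection, cis promoter elements; 24 h dosing; RT-PCR/CE fluorescence read-out of reporter mRNA; fit both directions vs DMSO.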

[7] = biological target: Cellular tumor antigen p53 (Homo sapiens) (UniProt P04637); experiment: ATG_p53_CIS: Attagene CIS-FACTORIAL HepG2 Assay for human p53 Transcription Factor (AID 2282994); conditions: HepG2 p53 cis-element reporter, Attagene mRNA; actives raise or lower the signal
Method in brief: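 Read-out: reporter mRNA by RT-PCR plus capillary electrophoresis with fluorescence detection. Human HepG2 liver cells carried transfected multi-reporter cis-element constructs, dosed 24 h. Gain or loss of signal fitted bidirectionally against DMSO control.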

[8] = biological target: human Peroxisome Proliferator-activated Receptor delta (PPARd), PPARD (gene 5467) (UniProt Q03181); experiment: ATG_PPARd_TRANS: Attagene TRANS-FACTORIAL HepG2 Assay for human Peroxisome Proliferator-activated Receptor delta (PPARd) (AID 2283002; active = hit-call score of the fitted dose curve at least 0.9, where 1 is the maximum)
Method in brief: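 Read-out is induced reporter mRNA, quantified by RT-PCR with fluorescent labelling and capillary electrophoresis after 24 h dosing. Cells are HepG2 transiently carrying multiple GAL4-UAS reporter units driven by exogenous NR-GAL4 chimeras; DMSO serves as baseline.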

[9] = biological target: Peroxisome proliferator-activated receptor gamma (Homo sapiens) (UniProt P37231); experiment: ATG_PPARg_TRANS: Attagene TRANS-FACTORIAL HepG2 Assay for human Peroxisome Proliferator-activated Receptor-gamma (PPARg) (AID 2283007; active = hit-call score of the fitted dose curve at least 0.9, where 1 is the maximum)
Method in brief: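 Human hepatoma HepG2, transient MRTU transfection, 24 h treatment. mRNA reporter signal by RT-PCR plus capillary electrophoresis, fluorescence detection; fitted for increase over DMSO negative control.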

[10] = biological target: human RAR-related Orphan Receptor beta (RORb), RORB (gene 6096) (UniProt Q92753); experiment: ATG_RORb_TRANS: Attagene TRANS-FACTORIAL HepG2 Assay for human RAR-related Orphan Receptor beta (RORb) (AID 2283010; active = hit-call score of the fitted dose curve at least 0.9, where 1 is the maximum)
Method in brief: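 HepG2, transient MRTU transfection (GAL4-UAS reporters, exogenous NR-Gal4 chimeras); 24 h compound exposure; total RNA → RT-PCR → 6-FAM primer extension → HpaI digest → CE fluorescence. Positive direction vs DMSO baseline.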

[11] = biological target: Nuclear receptor subfamily 1 group I member 2 (Homo sapiens) (UniProt O75469); experiment: ATG_PXR_TRANS: Attagene TRANS-FACTORIAL HepG2 Assay for human Pregnane X Receptor (PXR) (AID 2283008; active = hit-call score of the fitted dose curve at least 0.9, where 1 is the maximum)
Method in brief: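 Trans-factorial format: exogenous NR-Gal4 fusion activity, not endogenous factor, in transfected human HepG2 liver cells. After 24 h dosing, RNA isolated, reverse-transcribed, amplified and resolved by capillary electrophoresis; induction scored versus DMSO.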

[12] = biological target: human Peroxisome Proliferator-activated Receptor alpha (PPARa), PPARA (gene 5465) (UniProt Q07869); experiment: ATG_PPARa_TRANS: Attagene TRANS-FACTORIAL HepG2 Assay for human Peroxisome Proliferator-activated Receptor alpha (PPARa) (AID 2283001; active = hit-call score of the fitted dose curve at least 0.9, where 1 is the maximum)
Method in brief: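 Transfected HepG2 cells treated with test chemical for 24 h. RNA isolated, reverse-transcribed with oligo(dT), PCR-amplified, FAM-labelled and HpaI-digested. Fragments sized by capillary electrophoresis; gain-of-signal fit relative to DMSO.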

[13] = biological target: human Retinoic Acid Receptor gamma (RARg), RARG (gene 5916) (UniProt P13631); experiment: ATG_RARg_TRANS: Attagene TRANS-FACTORIAL HepG2 Assay for human Retinoic Acid Receptor gamma (RARg) (AID 2283009; active = hit-call score of the fitted dose curve at least 0.9, where 1 is the maximum;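 for AC50: AC50 is for reporter induction above DMSO meaning RARg activation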)
Method in brief: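 Readout: reporter transcript levels via RT-PCR, 6-FAM primer-extension labelling, HpaI digestion and capillary electrophoresis. Cells: HepG2 carrying transfected RARg-GAL4 chimera plus UAS reporter set. Dosing 24 h; DMSO negative control.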

[14] = BSK_3C_TissueFactor: BioMAP Diversity Plus: 3C Assay for Tissue Factor Biomarker Activity (AID 2282997); conditions: BioMAP 3C HUVEC, tissue factor biomarker readout; actives raise or lower the signal
Method in brief: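 After a 24 h chemical exposure of primary human umbilical vein endothelial cells, Tissue Factor levels were quantified by ELISA.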

[15] = BSK_3C_uPAR: BioMAP Diversity Plus: 3C Assay for Urokinase-type plasminogen activator receptor (uPAR) Biomarker Activity (AID 2282998); conditions: BioMAP 3C HUVEC, uPAR biomarker ELISA; actives raise or lower the signal
Method in brief: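 A multiplexed primary-cell system built on human umbilical vein endothelium was used, with chemical present for 24 h before reading. Cell-surface uPAR was detected by ELISA; signal change in either direction counted against DMSO.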

[16] = BSK_4H_Eotaxin3: BioMAP Diversity Plus: 4H Assay for Eotaxin 3 Biomarker Activity (AID 2283000); conditions: primary human endothelial cells (HUVEC); actives raise or lower the signal;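 note: CCL26 protein level quantified by ELISA in parallel with SRB cytotoxicity check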
Method in brief: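 Chemicals were added to human umbilical vein endothelium cultures, and Eotaxin-3 was quantified by ELISA at 24 h. Values were derived by bidirectional fitting with DMSO serving as negative control and activity baseline.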

[17] = read-out: Intercellular Adhesion Molecule 1 (ICAM1), ICAM1 (gene 3383); experiment: BSK_3C_ICAM1: BioMAP Diversity Plus: 3C Assay for Intercellular Adhesion Molecule 1 (ICAM1) Biomarker Activity (AID 2283003); conditions: primary human endothelial cells (HUVEC); actives raise or lower the signal
Method in brief: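 ELISA read-out of ICAM-1; HUVEC (primary human), 3C system, 24 h post-dosing; bidirectional fit vs DMSO baseline.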

[18] = BSK_3C_Proliferation: Cell Proliferation Assessment in the BioMAP Diversity Plus: 3C Assay (AID 2283006); conditions: primary human endothelial cells (HUVEC)
Method in brief: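 HUVEC, sub-confluent; 48 h chemical exposure; 10% TCA fix, 0.1% SRB stain, A560 total protein. Gain or loss of signal fitted both directions vs DMSO control.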

[19] = biological target: Retinoic acid receptor alpha (Homo sapiens) (UniProt P10276); experiment: ATG_RARa_TRANS: Attagene TRANS-FACTORIAL HepG2 Assay for human Retinoic Acid Receptor alpha (RARa) (AID 2283005; active = hit-call score of the fitted dose curve at least 0.9, where 1 is the maximum)
Method in brief: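 Reporter transcripts, measured by RT-PCR with fluorescent labeling and capillary electrophoresis after 24 h dosing, reflect activity of an exogenous human RARa–GAL4 fusion in transiently transfected HepG2. Fitted for increase relative to DMSO.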

Measured: AC50

Peroxisome proliferator-activated receptor gamma (Homo sapiens), sequence (P37231 whole entry, looked up): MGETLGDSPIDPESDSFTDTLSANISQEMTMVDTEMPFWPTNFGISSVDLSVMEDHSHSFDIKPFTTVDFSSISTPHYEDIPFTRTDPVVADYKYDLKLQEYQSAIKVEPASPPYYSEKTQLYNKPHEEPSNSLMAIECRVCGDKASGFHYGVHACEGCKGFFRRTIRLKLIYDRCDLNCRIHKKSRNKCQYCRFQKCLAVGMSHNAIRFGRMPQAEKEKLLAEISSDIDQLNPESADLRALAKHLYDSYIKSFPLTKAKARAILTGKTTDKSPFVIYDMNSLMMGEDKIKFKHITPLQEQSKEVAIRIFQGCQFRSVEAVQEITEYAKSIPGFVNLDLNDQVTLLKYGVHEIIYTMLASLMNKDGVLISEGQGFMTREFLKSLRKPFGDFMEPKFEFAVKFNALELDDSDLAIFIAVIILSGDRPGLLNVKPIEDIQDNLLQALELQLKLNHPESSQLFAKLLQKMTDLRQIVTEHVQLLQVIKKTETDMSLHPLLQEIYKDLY
Myc proto-oncogene protein (Homo sapiens), sequence (P01106 whole entry, looked up, the tested form may be a part): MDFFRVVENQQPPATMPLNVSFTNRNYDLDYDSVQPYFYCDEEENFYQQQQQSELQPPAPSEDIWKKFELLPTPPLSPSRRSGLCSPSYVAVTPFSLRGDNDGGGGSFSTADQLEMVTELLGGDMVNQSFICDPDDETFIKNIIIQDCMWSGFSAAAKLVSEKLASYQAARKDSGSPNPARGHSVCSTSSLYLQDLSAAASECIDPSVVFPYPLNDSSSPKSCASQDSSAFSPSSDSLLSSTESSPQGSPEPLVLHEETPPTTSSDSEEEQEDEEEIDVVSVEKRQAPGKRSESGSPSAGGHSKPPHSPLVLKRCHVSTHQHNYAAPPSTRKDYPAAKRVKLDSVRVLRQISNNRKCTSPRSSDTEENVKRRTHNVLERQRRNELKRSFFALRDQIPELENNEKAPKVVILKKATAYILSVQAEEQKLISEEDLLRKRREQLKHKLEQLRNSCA
human RAR-related Orphan Receptor beta (RORb), RORB (gene 6096), sequence (Q92753 whole entry, looked up, the tested form may be a part): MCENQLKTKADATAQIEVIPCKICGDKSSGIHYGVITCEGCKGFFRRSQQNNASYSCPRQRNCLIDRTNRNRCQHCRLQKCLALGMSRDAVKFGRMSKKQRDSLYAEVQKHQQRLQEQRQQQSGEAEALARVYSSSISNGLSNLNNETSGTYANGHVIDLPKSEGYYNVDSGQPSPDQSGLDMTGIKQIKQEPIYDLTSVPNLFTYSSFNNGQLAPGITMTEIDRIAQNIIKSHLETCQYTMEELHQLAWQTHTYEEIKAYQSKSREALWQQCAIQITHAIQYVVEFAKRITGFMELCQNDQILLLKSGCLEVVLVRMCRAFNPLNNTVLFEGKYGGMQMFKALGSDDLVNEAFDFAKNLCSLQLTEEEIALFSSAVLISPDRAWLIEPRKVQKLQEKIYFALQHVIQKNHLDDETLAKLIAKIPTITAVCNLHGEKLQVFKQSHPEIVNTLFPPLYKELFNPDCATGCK
human Peroxisome Proliferator-activated Receptor alpha (PPARa), PPARA (gene 5465), sequence (Q07869 whole entry, looked up, the tested form may be a part): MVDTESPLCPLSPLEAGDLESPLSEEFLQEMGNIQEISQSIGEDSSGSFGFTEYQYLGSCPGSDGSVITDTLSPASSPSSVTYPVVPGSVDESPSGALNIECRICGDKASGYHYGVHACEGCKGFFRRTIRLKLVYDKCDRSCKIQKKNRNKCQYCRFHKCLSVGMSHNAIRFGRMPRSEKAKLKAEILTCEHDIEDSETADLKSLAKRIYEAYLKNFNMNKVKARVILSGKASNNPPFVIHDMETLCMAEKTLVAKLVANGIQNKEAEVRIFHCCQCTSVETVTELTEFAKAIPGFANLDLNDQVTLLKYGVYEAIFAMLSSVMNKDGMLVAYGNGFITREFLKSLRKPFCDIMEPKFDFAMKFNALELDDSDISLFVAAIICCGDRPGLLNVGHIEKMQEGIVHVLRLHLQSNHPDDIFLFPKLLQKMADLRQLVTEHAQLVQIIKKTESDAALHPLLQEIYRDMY
human Retinoic Acid Receptor gamma (RARg), RARG (gene 5916), sequence (P13631 whole entry, looked up, the tested form may be a part): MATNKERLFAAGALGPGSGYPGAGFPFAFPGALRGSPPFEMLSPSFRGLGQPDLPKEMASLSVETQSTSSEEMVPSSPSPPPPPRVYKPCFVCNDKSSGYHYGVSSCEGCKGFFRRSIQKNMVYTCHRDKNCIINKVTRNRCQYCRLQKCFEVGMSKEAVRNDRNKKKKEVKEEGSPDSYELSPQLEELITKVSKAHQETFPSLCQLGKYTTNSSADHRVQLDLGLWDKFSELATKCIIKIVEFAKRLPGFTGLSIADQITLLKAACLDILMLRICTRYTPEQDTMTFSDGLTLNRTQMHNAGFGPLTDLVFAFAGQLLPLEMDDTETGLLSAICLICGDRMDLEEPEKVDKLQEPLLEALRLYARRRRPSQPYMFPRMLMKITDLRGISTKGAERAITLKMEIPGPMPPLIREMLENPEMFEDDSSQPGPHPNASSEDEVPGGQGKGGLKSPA
Cellular tumor antigen p53 (Homo sapiens), sequence (P04637 whole entry, looked up): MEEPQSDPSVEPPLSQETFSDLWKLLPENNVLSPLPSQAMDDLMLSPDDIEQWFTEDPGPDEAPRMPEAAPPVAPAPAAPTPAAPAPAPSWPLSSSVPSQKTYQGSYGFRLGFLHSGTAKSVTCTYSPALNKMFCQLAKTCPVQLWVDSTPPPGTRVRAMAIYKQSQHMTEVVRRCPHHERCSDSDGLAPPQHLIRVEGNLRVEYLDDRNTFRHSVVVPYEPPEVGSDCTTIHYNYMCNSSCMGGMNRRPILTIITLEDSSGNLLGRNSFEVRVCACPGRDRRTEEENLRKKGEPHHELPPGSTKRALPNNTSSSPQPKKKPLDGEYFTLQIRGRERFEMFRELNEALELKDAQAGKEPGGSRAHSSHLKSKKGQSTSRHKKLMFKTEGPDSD
Retinoic acid receptor alpha (Homo sapiens), sequence (P10276 whole entry, looked up, the tested form may be a part): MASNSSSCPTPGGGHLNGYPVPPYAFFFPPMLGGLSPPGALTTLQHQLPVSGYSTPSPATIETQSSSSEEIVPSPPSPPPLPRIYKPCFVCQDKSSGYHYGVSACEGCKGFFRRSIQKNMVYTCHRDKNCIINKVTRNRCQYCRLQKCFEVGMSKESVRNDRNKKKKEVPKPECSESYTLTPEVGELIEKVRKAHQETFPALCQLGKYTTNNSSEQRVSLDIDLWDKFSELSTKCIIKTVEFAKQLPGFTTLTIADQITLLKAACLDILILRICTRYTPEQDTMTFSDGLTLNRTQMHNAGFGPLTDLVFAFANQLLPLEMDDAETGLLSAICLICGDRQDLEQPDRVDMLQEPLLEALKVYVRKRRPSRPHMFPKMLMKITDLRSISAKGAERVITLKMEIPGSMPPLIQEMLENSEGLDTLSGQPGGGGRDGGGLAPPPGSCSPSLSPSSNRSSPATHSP
Nuclear respiratory factor 1 (Homo sapiens), sequence (Q16656 whole entry, looked up): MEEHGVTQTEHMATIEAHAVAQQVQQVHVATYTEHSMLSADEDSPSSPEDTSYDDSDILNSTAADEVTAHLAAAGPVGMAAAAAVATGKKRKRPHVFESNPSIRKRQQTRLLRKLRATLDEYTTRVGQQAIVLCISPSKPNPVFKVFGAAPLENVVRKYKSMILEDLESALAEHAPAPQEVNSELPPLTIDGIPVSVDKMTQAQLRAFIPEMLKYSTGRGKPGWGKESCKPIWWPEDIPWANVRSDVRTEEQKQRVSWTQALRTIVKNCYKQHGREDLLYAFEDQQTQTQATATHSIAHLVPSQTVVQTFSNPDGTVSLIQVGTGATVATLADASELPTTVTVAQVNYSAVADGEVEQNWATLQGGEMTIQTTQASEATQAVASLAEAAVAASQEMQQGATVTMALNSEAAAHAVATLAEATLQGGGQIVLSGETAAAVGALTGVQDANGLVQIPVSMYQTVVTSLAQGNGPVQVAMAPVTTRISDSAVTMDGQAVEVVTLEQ
human Peroxisome Proliferator-activated Receptor delta (PPARd), PPARD (gene 5467), sequence (Q03181 whole entry, looked up, the tested form may be a part): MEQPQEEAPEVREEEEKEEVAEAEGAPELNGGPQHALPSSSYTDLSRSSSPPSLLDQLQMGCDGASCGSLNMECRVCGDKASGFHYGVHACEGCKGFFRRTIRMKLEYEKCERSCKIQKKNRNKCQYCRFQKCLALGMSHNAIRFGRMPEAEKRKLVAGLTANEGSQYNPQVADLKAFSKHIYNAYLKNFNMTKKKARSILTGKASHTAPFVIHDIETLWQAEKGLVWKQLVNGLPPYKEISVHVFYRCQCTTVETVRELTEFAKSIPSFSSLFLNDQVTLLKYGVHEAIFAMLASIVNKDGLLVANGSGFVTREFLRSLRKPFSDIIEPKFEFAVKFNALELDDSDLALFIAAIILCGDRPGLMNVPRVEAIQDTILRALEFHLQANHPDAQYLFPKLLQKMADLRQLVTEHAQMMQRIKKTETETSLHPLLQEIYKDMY
Nuclear receptor subfamily 1 group I member 2 (Homo sapiens), sequence (O75469 whole entry, looked up, the tested form may be a part): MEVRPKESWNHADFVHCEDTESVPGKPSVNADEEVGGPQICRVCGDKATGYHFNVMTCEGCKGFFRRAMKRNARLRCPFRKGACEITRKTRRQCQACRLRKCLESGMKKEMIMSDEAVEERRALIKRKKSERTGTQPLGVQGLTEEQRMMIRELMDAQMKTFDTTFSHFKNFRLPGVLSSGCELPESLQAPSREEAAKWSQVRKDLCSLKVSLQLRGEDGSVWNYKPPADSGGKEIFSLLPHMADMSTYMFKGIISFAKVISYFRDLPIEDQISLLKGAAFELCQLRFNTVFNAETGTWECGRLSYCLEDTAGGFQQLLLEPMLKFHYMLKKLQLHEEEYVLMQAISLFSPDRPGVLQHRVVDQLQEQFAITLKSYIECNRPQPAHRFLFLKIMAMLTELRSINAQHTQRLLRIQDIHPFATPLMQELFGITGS

CCCCCCOC(C)=O
inactive: [1] | [2] | [3] | [4] | [5] | [6] | [7] | [8] | [9]

CC(=O)c1ccc(O)cc1
inactive: [1] | [2] | [3] | [4] | [5] | [6] | [7] | [8] | [9] | [10]

CCCCC(CC)COCCO (stereo not given)
inactive: [1] | [2] | [3] | [4] | [5] | [6] | [7] | [9] | [11] | [10]

Nc1ccc(O)c(N)c1
inactive: [1] | [2] | [3] | [6] | [7] | [12] | [11]
active: [5] 43.9 µM

O=Cc1ccccc1O
inactive: [1] | [2] | [4] | [5] | [6] | [7] | [12] | [8] | [9] | [11] | [13] | [10]

CCCO[Si](OCCC)(OCCC)OCCC
inactive: [1] | [2] | [3] | [5] | [7] | [14] | [15] | [16] | [8] | [17] | [18] | [11]

O=C(O)c1ccccc1O
inactive: [1] | [2] | [3] | [5] | [6] | [19] | [9]

COC(=O)c1cccc(C(=O)OC)c1
active: [5] 24.7 µM
inactive: [1] | [2] | [3] | [6] | [7] | [12] | [9] | [11] | [13] | [10]

C[C@H](CCC(=O)O)[C@H]1CC[C@H]2[C@@H]3CC[C@@H]4C[C@H](O)CC[C@]4(C)[C@H]3CC[C@]12C
inactive: [1] | [6] | [10]
active: [2] 100 µM | [3] 156 µM | [5] 45.4 µM | [7] 100 µM | [8] 54.1 µM | [9] 29.1 µM

COc1ccc(C(C)=O)cc1
inactive: [1] | [2] | [3] | [5] | [6] | [7] | [12] | [9] | [10]

CCOC(=O)CC(C)C
inactive: [1] | [2] | [3] | [5] | [6] | [8] | [9] | [11]

[Cu+]
inactive: [1] | [2] | [3] | [6] | [7] | [8] | [19] | [9] | [11] | [13] | [10]
active: [5] 2.29 µM

C=CCOCC(O)CO (stereo not given)
active: [3] 137 µM
inactive: [1] | [2] | [5] | [7] | [11] | [10]

CCOc1ccc(NC(C)=O)cc1
inactive: [1] | [2] | [3] | [5] | [6] | [7] | [12] | [9] | [11] | [10]

CC(=O)C1=C(C)[C@@H]2C[C@@]3(C1)[C@H](C)CC[C@H]3C2(C)C
inactive: [1] | [3] | [6] | [8]
active: [2] 137 µM | [5] 70.1 µM | [7] 100 µM | [11] 2.1 µM

Cc1cccc(C)c1
inactive: [1] | [2] | [3] | [5] | [6] | [8] | [9]

CCCCCCCC(=O)N(C)C
inactive: [1] | [2] | [3] | [5] | [6] | [7] | [8] | [9] | [11] | [13]

CC(=O)CCC(=O)O
inactive: [1] | [2] | [3] | [5] | [6] | [9] | [11] | [10]

NC(N)=S
inactive: [1] | [2] | [3] | [5] | [6] | [7] | [10]

CCc1cccc(O)c1
inactive: [1] | [2] | [3] | [5] | [6] | [7] | [12] | [9] | [11] | [10]

C1CCCNCC1
inactive: [1] | [2] | [3] | [5] | [8] | [9]

CN1CCc2cccc3c2[C@H]1Cc1ccc(O)c(O)c1-3
active: [1] 3.59 µM | [5] 5.05 µM | [9] 12 µM | [13] 0.775 µM
inactive: [2] | [3] | [7] | [12] | [8] | [19] | [11]

NC(=O)c1cccnc1
inactive: [1] | [2] | [3] | [5] | [6] | [7] | [8] | [9]

CC(=O)C1C(=O)C=C(C)OC1=O (stereo not given)
inactive: [1] | [2] | [3] | [5] | [7] | [19] | [13]

CC(=O)c1ccc2ccccc2c1
inactive: [1] | [2] | [3] | [5] | [7] | [12] | [11] | [10]

CCCCCCCCCCO[C@@H]1O[C@H](CO)[C@@H](O)[C@H](O)[C@H]1O
active: [5] 100 µM
inactive: [1] | [2] | [3] | [12] | [8] | [13]

S=c1[nH][nH]c(=S)s1
inactive: [1] | [2] | [4] | [5] | [6] | [7] | [12] | [8] | [11]
